What all share (assay): NCI-60 one-dose screen, 48 h (100 = growth as untreated, 0 = no growth, -100 = all killed)
One experiment relates to HCT-15 colon. To be noted: 10 µM unless noted.
Another experiment concerns HT29 colon. The settings on record: 10 µM unless noted.
In the next experiment the test system is SNB-75 CNS. The settings on record: 10 µM unless noted.
The subject of another experiment is SNB-19 CNS. The settings on record: 10 µM unless noted.
The subject of a further experiment is U251 CNS. The settings on record: 10 µM unless noted.
Another experiment relates to PC-3 prostate. The settings on record: 10 µM unless noted.
A further experiment deals with SK-MEL-5 melanoma. The settings on record: 10 µM unless noted.
For another experiment, the system named is UACC-62 melanoma. The settings on record: 10 µM unless noted.
Another experiment deals with LOX IMVI melanoma. To be noted: 10 µM unless noted.
In another experiment the test system is SK-MEL-28 melanoma. The settings on record: 10 µM unless noted.
The test system of another experiment is SK-MEL-2 melanoma. The settings on record: 10 µM unless noted.
The next experiment relates to EKVX NSCLC. To be noted: 10 µM.
The subject of the next experiment is SN12C renal. The settings on record: 10 µM unless noted.
The test system of another experiment is UO-31 renal. To be noted: 10 µM unless noted.
The subject of another experiment is TK-10 renal. The settings on record: 10 µM unless noted.
Another experiment relates to ACHN renal. To be noted: 10 µM unless noted.
For a further experiment, the system named is CAKI-1 renal. The settings on record: 10 µM unless noted.
The test system of a further experiment is CCRF-CEM leukemia. To be noted: 10 µM.
The next experiment has as its system MOLT-4 leukemia. The settings on record: 10 µM unless noted.
Another experiment has as its system A498 renal. To be noted: 10 µM unless noted.

Molecules are shown by their SMILES. This is part of a sample that, as a whole, favours compounds with a hit. Of some 83,000 tested, about 20% had one in any assay.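 A percent growth of 40 corresponds to 60% growth inhibition; 0 means no net growth; -100 means all cells died. Active threshold: below 10.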 Values without a mark were called inactive. Calls of active or inactive are those of the source.

In the case of `N#CC1=C(N2CCOCC2)NC2c3ccccc3Sc3ccccc3N2C1=N` (configuration not stated), the growth in the experiment with HCT-15 colon is 104%; in the experiment with HT29 colon, 104%; in the experiment on SNB-75 CNS, 94.1%; with SNB-19 CNS, 107%; with U251 CNS it was 98.7%; in the experiment on PC-3 prostate, 88.8%. In addition, the growth is 90.3% with SK-MEL-5 melanoma; 87.4% in the experiment with UACC-62 melanoma; 94.2% in the experiment on LOX IMVI melanoma; 93.9% in the experiment with SK-MEL-28 melanoma; 108% in the experiment on SK-MEL-2 melanoma; 92.8% in the experiment on EKVX NSCLC. The growth in the experiment on SN12C renal is 103%; in the experiment on UO-31 renal it was 72.9%; in the experiment with TK-10 renal, 96.9%; with ACHN renal, 91.5%; in the experiment on CAKI-1 renal it was 94%; in the experiment with CCRF-CEM leukemia, 82.7%. The growth in the experiment on MOLT-4 leukemia was 120%.

Turning to `COc1ccc(C(=O)c2no[n+]([O-])c2C(=O)c2ccc(OC)cc2)cc1`, the growth was 20.1% in the experiment with HCT-15 colon; 10.1% in the experiment on HT29 colon; -99.3% (active) in the experiment on SNB-75 CNS; 97.7% in the experiment with SNB-19 CNS; 35.9% in the experiment with U251 CNS; -37.7% (active) with PC-3 prostate. Besides, the growth in the experiment with SK-MEL-5 melanoma is 85.5%; in the experiment on UACC-62 melanoma, 78.9%; with LOX IMVI melanoma, -69.2% (active); in the experiment with SK-MEL-28 melanoma it was 109%; in the experiment with SK-MEL-2 melanoma it was 93%; in the experiment with EKVX NSCLC, 64.8%. Moreover, the growth with SN12C renal is 72.5%; in the experiment with UO-31 renal, -100% (active); with TK-10 renal, 5.22% (active); in the experiment on ACHN renal, -47% (active); with A498 renal, 116%; with CCRF-CEM leukemia it was -68.7% (active). The growth in the experiment on MOLT-4 leukemia was -80.1% (active).

`CCNc1nnc(COc2ccc(CNC(=O)CCCC/C=C/C(C)C)cc2OC)o1`: the growth was 96.9% in the experiment on HCT-15 colon; 105% with HT29 colon; 86.2% with SNB-75 CNS; 104% in the experiment with SNB-19 CNS; 98.3% in the experiment with U251 CNS; 104% in the experiment with PC-3 prostate. Besides, the growth with SK-MEL-5 melanoma is 102%; with UACC-62 melanoma, 95%; with LOX IMVI melanoma, 93.2%; in the experiment with SK-MEL-28 melanoma, 104%; in the experiment on SK-MEL-2 melanoma, 104%; with EKVX NSCLC, 96.7%. Also, the growth in the experiment on SN12C renal is 104%; with UO-31 renal it was 84.2%; in the experiment on TK-10 renal, 107%; in the experiment on ACHN renal it was 101%; in the experiment on A498 renal, 109%; in the experiment on CCRF-CEM leukemia, 97.5%. Moreover, the growth in the experiment on MOLT-4 leukemia was 104%.

In the case of `C/C(=N\Nc1cccc(Cl)n1)c1ccccn1`, the growth was 23.5% with HCT-15 colon; 26.2% in the experiment on HT29 colon; 36.6% with SNB-75 CNS; 23.1% in the experiment with SNB-19 CNS; 14.5% with U251 CNS; 29.3% in the experiment on PC-3 prostate. Also, the growth was -51.6% (active) in the experiment on SK-MEL-5 melanoma; -24.1% (active) in the experiment with UACC-62 melanoma; 0.322% (active) in the experiment with LOX IMVI melanoma; 14.2% with SK-MEL-28 melanoma; 21% in the experiment on SK-MEL-2 melanoma; 5.56% (active) in the experiment with EKVX NSCLC. Further, the growth was 13.6% in the experiment with SN12C renal; -1.99% (active) in the experiment with UO-31 renal; 22.7% in the experiment on TK-10 renal; 6.24% (active) with ACHN renal; -1.3% (active) in the experiment on A498 renal; 6.2% (active) with CCRF-CEM leukemia. For the same compound, the growth in the experiment on MOLT-4 leukemia was 4.01% (active).

On to `CC(=O)OC1CC2C3CCC4C[C@@H](NC(=O)C=C(C)C)CC[C@]4(C)C3CC[C@]2(C)[C@H]1C(C)N(C)C` (some centres not stated), for which the growth is -38.7% (active) in the experiment on HCT-15 colon; -20.9% (active) in the experiment with HT29 colon; 8.51% (active) in the experiment with SNB-75 CNS; 49.2% in the experiment on SNB-19 CNS; 11.5% in the experiment with U251 CNS; 13.1% in the experiment with PC-3 prostate. Also, the growth in the experiment with SK-MEL-5 melanoma was -95.2% (active); with UACC-62 melanoma, -52.6% (active); with LOX IMVI melanoma, -15% (active); with SK-MEL-28 melanoma, -91.3% (active); in the experiment with SK-MEL-2 melanoma, 5.9% (active); in the experiment on EKVX NSCLC, 29.3%. Also, the growth in the experiment on SN12C renal was 14.3%; with UO-31 renal it was 8.5% (active); in the experiment on TK-10 renal, 48.4%; in the experiment on ACHN renal, 21.4%; in the experiment on CAKI-1 renal it was -19.6% (active); in the experiment with A498 renal, 33.2%. In addition, the growth was 0.674% (active) in the experiment on CCRF-CEM leukemia and -31.9% (active) in the experiment on MOLT-4 leukemia.

Consider `C[C@]12C=CC(=O)C=C1[C@@H](F)C[C@@H]1[C@@H]2[C@@H](O)C[C@@]2(C)[C@H]1CC[C@]2(O)C(=O)CO`, for which the growth was 108% in the experiment on HCT-15 colon; 103% in the experiment on HT29 colon; 145% in the experiment on SNB-75 CNS; 96.2% with SNB-19 CNS; 108% with U251 CNS; 97.1% with PC-3 prostate. The growth was 120% with SK-MEL-5 melanoma; 110% in the experiment on UACC-62 melanoma; 103% in the experiment with LOX IMVI melanoma; 124% in the experiment on SK-MEL-28 melanoma; 107% with SK-MEL-2 melanoma; 83% in the experiment with EKVX NSCLC. Further, the growth in the experiment on SN12C renal is 69.8%; in the experiment with UO-31 renal, 79.3%; in the experiment on TK-10 renal, 107%; with ACHN renal, 99.4%; in the experiment on CAKI-1 renal it was 88.6%; with CCRF-CEM leukemia it was 46.5%. For the same compound, the growth in the experiment on MOLT-4 leukemia is 108%.

With `C[C@]12CC[C@H]3[C@@H](CC[C@H]4C[C@@H](O)CC[C@@]43C)[C@@H]1CC(=O)C2`, the growth with HCT-15 colon is 100%; in the experiment on HT29 colon, 96.9%; with SNB-75 CNS it was 98.2%; in the experiment with SNB-19 CNS, 100%; with U251 CNS, 97.6%; with PC-3 prostate it was 99.7%. Further, the growth with SK-MEL-5 melanoma was 111%; with UACC-62 melanoma, 87.6%; in the experiment with LOX IMVI melanoma, 102%; in the experiment with SK-MEL-28 melanoma, 113%; with SK-MEL-2 melanoma it was 103%; in the experiment with EKVX NSCLC, 96.9%. The growth in the experiment on SN12C renal was 101%; with UO-31 renal, 84.1%; in the experiment with TK-10 renal, 94.2%; in the experiment on ACHN renal, 100%; in the experiment on CAKI-1 renal, 87.6%; in the experiment with MOLT-4 leukemia it was 85.7%.

Turning to `O=C(/C=C1\C(=O)N(Cc2ccc([N+](=O)[O-])cc2)c2ccccc21)c1ccc(OCCN2CCCC2)cc1`, the growth with HCT-15 colon was 15.4%; in the experiment on HT29 colon, 17.4%; in the experiment with SNB-75 CNS it was 65.3%; in the experiment with SNB-19 CNS it was 95.1%; in the experiment with U251 CNS, 84.7%; with PC-3 prostate it was 77%. For the same compound, the growth was 88.5% with SK-MEL-5 melanoma; 85.8% in the experiment with UACC-62 melanoma; 16.7% with LOX IMVI melanoma; 104% in the experiment with SK-MEL-28 melanoma; 93.7% with SK-MEL-2 melanoma; 71.5% with EKVX NSCLC. In addition, the growth with SN12C renal was 37.3%; with UO-31 renal, 40.8%; in the experiment on TK-10 renal, 82.8%; in the experiment with ACHN renal it was 45.7%; in the experiment on A498 renal, 83.1%; with CCRF-CEM leukemia it was 15.2%. Besides, the growth in the experiment with MOLT-4 leukemia is 9.27% (active).

The values are drawn from PubChem BioAssay (NCI).
